From the supplement of paper PMC10981050
“And” between values parts separate entries of the source, which are not always exact repeats. Identical values can stand only once. Counter-ions that a name gives are not always drawn.

tested on: K562; experiment: cell viability relative to vehicle control; higher = less cytotoxic; details: 10 µM; SRSF2 genotype: SRSF2 P95H/wt
In short: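 CRISPR-edited mutant clones and isogenic wild-type clones from four leukaemia lines were screened against Selleck bioactive, kinase and epigenetic probe libraries, with identity-inconsistent compounds excluded. Each compound was acoustically dispensed at a single 10 µM dose into 384-well plates holding 2000 cells in 50 µL medium per well. After 48 h the supernatant was removed and CellTiter-Glo luminescence was read. Viability was expressed as percent of the on-plate vehicle control and analysed in Genedata Screener.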

SMILES | cell viability
NC(=O)c1cccc2cn(-c3ccc(C4CCCNC4)cc3)nc12 (stereo not drawn) [MK-4827(Niraparib)] | 102% and 104%
CCOC(=O)C1=C(COCCN)NC(C)=C(C(=O)OC)C1c1ccccc1Cl (stereo not drawn) [Amlodipine besylate (Norvasc)] | 79.6% and 95.8%
Cc1ccccc1C(OCCN(C)C)c1ccccc1 (stereo not drawn) [Orphenadrine citrate (Norflex)] | 96.7% and 92%
Cc1ccc(C(C)C)cc1O [Carvacrol] | 100% and 101%
CN1CCN(c2ccc(C(=O)Nc3n[nH]c4ccc(Cc5cc(F)cc(F)c5)cc34)c(NC3CCOCC3)c2)CC1 [Entrectinib (RXDX-101)] | 0.53% and 0.51%
Nc1nc(N)nc(-c2cc(Cl)ccc2Cl)n1 [Irsogladine] | 95.2% and 105%
O=C(Nc1ncc([N+](=O)[O-])s1)c1ccccc1O [Tizoxanide] | 82% and 82.9%
CO[C@H]1C[C@@H]2CC[C@@H](C)[C@@](O)(O2)C(=O)C(=O)N2CCCC[C@H]2C(=O)O[C@H]([C@H](C)C[C@@H]2CC[C@H](n3cnnn3)[C@H](OC)C2)CC(=O)[C@H](C)/C=C(\C)[C@@H](O)[C@@H](OC)C(=O)[C@H](C)C[C@H](C)/C=C/C=C/C=C/1C [Zotarolimus (ABT-578)] | 67.9% and 74.2%
O=C(c1ccc(OCCCc2c[nH]cn2)cc1)C1CC1 [Ciproxifan Maleate] | 89.3% and 91.3%
Cc1ccc2nc(CN(CCN(Cc3nc4ccc(C)cc4[nH]3)Cc3nc4ccc(C)cc4[nH]3)Cc3nc4ccc(C)cc4[nH]3)[nH]c2c1 | 1.04% and 0.84%
Nc1c(Br)cc(Br)cc1CN[C@H]1CC[C@H](O)CC1 [Ambroxol] | 97.6% and 99.3%
O=c1cc(-c2ccc(O)c(O)c2)oc2cc(O)c([C@@H]3O[C@H](CO)[C@@H](O)[C@H](O)[C@H]3O)c(O)c12 [Homoorientin] | 90.2% and 85%
CC(C)(O)CC(=O)NCCn1ccc2ncnc(Nc3ccc(Oc4cccc(C(F)(F)F)c4)c(Cl)c3)c21 | 69.4% and 63.5%
C=CC(=O)Nc1cccc(Nc2nc(Nc3ccc(OCCOC)cc3)ncc2F)c1 | 66.8% and 79.5%
Cc1ncc(COP(=O)(O)O)c(C=O)c1O [Pyridoxal phosphate] | 103% and 104%
NC(=O)c1cnccn1 [Pyrazinamide (Pyrazinoic acid amide)] | 107% and 105%
O=C(O)c1ccc(O)c(O)c1 [Protocatechuic acid] | 101% and 97.7%

SMILES | cell viability
O=C(NC(NC(=S)Nc1ccc(F)c([N+](=O)[O-])c1)C(Cl)(Cl)Cl)C(c1ccccc1)c1ccccc1 (stereo not drawn) | 6.8% and 10.6%
O=C1CCN(c2ccccc2)N1 [Phenidone] | 106% and 107%
C[C@@H]1CC[C@@]2(OC1)O[C@H]1C[C@H]3[C@@H]4CC=C5C[C@@H](O[C@@H]6O[C@H](CO)[C@@H](O)[C@H](O)[C@H]6O)CC[C@]5(C)[C@H]4CC[C@]3(C)[C@H]1[C@@H]2C [Trillin] | 87.5% and 97.2%
COc1ccc(C[C@@H]2c3cc(Oc4cc(C[C@@H]5c6cc(O)c(OC)cc6CCN5C)ccc4O)c(OC)cc3CCN2C)cc1 [Isoliensinine] | 50.4% and 50.8%
CCCCCCCCOc1ccccc1C(=O)Nc1ccc(C(=O)OCC[N+](C)(CC)CC)cc1 [Otilonium Bromide] | 78.5% and 92%
COC(=O)c1cc(O)c(O)c(O)c1 [Methyl gallate] | 103% and 104%
O=C(O)Cc1cccc2ccccc12 [Potassium 1-Naphthaleneacetate] | 92.5% and 95.9%
O=c1[nH]c(=O)n([C@H]2C[C@H](O)[C@@H](CO)O2)cc1C(F)(F)F [Trifluridine (Viroptic)] | 85.4% and 99.2%
C[C@@H](Oc1cc(-n2cnc3ccc(CN4CCN(C)CC4)cc32)sc1C(N)=O)c1ccccc1C(F)(F)F | 31.9% and 32.9%
COc1cccc(OC)c1C(=O)OCc1cc(O)ccc1O[C@@H]1O[C@H](CO)[C@@H](O)[C@H](O)[C@H]1O [Curculigoside] | 101% and 106%
OC[C@@H](O)[C@@H](O)[C@H](O)[C@@H](O)CO [Sorbitol (Glucitol)] | 101% and 105%
CC(=O)CCC=C(C)CCC=C(C)CCC=C(C)CCC=C(C)C [Teprenone] | 94.5% and 91.8%
C[C@]12CC[C@@H]3c4ccc(O)cc4CC[C@H]3[C@@H]1CC[C@@H]2O [Estradiol] | 97% and 94.8%
CCCNC(C)C(=O)Nc1c(C)csc1C(=O)OC (stereo not drawn) [Articaine HCl] | 107% and 117%
O=C1N=C(N2CCOCC2)CN1c1ccc(Cl)cc1 | 107% and 99%
COc1cc(N2CCC(N3CCN(C)CC3)CC2)ccc1Nc1ncnc(Nc2ccccc2S(=O)(=O)C(C)C)n1 | 84.8% and 91%
